# Most compounds without a hit are left out; they make up all but 19% or so of the library.
# DT40 TDP1 CPT = growth inhibition of DT40 Tdp1-/-;hTDP1 cells with camptothecin (screen for TDP1 inhibitors). Potency, µM (doses to about 46.2 µM), without a hit: top-dose activity change, negative = growth inhibition, actives largely listed as inhibitors. chicken DT40 Tdp1-/-;hTDP1 cells + 20 nM CPT, ATP luminescence, 48 h. actives 12% (n = 420,000); note: potency is the fitted concentration of half-maximal effect; nearly all actives have a fitted effect of over 55% in size
#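 Chicken DT40 Tdp1-/- cells complemented with human TDP1, 400 cells/well, exposed to compounds plus 20 nM camptothecin for at least 48 h at 37 C; viability read as ATP content by CellTiter-Glo luminescence.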
# DT40 TDP1 no CPT = qHTS for Inhibitors of human tyrosyl-DNA phosphodiesterase 1 (TDP1): qHTS in cells in absence of CPT; actives 15% (n = 420,000); DT40 Tdp1-/- hTDP1 cells, no CPT, ATP luminescence, 48 h; Potency, µM (top dose mostly 46.2 µM), for inactives: top-dose activity change, negative = growth inhibition, most hits filed as inhibitors; note: potency is the fitted concentration of half-maximal effect; nearly all actives have a fitted effect of over 55% in size
#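 A cellular qHTS used chicken DT40 cells lacking endogenous Tdp1 but carrying stably transfected human TDP1. Compounds were applied without camptothecin, and cell growth kinetics were judged by ATP-dependent luminescence after ≥48 hr.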
# HT1080 IDH1KD tx = kills HT-1080 cells with IDH1 knockdown; HT-1080 IDH1 knockdown viability, ATP luminescence, 48 h; Potency, µM (titrated, usually from 46.1 µM), for inactives: at the top dose activity, negative = toxicity, usual class: cytotoxic; actives 2% (n = 360,000); AID 686971;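 note: potency is the fitted concentration of half-maximal effect; 0% = DMSO wells and -100% = cell-free medium wells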
#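 % activity derives from luminescence (CellTiter-Glo), normalised to DMSO and no-cell wells. HT-1080-IDH1KD cells, 750/well, had 48 h compound exposure at 37 °C.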
# IL-1B inflam inh = blocks inflammasome-driven IL-1 beta release; THP-1 LPS/ATP IL-1B secretion, AlphaLISA, 16 h; active compounds read low; activity change, % at 57.5 µM; actives 4.7% (n = 360,000); AID 743279; in the data active = activity change below about -50%; inconclusive = mostly about -30% to -49%
#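 THP-1 cells pretreated 1 hr with compounds (up to 57.5 uM final), then stimulated with LPS (250 ng/mL final) plus ATP (1.25 mM final); secreted IL-1B measured by AlphaLISA after 16 hr, decreased signal indicating inhibition.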
# HT1080-NT tox = kills 2HG-producing HT-1080-NT fibrosarcoma cells; AID 686970; HT-1080-NT fibrosarcoma viability, CellTiter-Glo ATP luminescence, 48 h; Potency, µM (titrated, usually from 46.1 µM), for the others: top-dose activity, negative = less viability, actives largely listed as cytotoxic; actives 1.6% (n = 360,000);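 note: NT is the 2HG producing partner of a matched IDH1 knockdown line; potency is the fitted concentration of half-maximal effect; 0% = DMSO-treated cells and -100% = media-only wells without cells; nearly all actives have a fitted effect of over 55% in size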
#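 750 cells/well, RPMI + 5% FBS; 2 h settle, compound pin-transfer, 48 h at 37 degrees C. CellTiter-Glo 10 min RT, luminescence. Normalized to DMSO and media-only wells.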
# Active calls of the source: *; i = inactive; ? = inconclusive; . = no result shown. Unless noted, calls come from the whole dose curve; as a rule, active = well fitted curve in the direction sought with a large enough effect; inconclusive = small, poorly fitted or top-dose-only effect, or another doubt; inactive = no such curve, though single readings can be large; an effect the other way counts as inactive or inconclusive. Unless noted, % is set by controls: 0 for no effect and ±100 for the full control effect.
SMILES,DT40 TDP1 CPT,DT40 TDP1 no CPT,HT1080 IDH1KD tx,IL-1B inflam inh,HT1080-NT tox
CCN(CC)CCn1c2c(c(SCC(=O)Nc3ccc(C)c(F)c3)nc1=O)CCCC2,?,?,-16%,?,-7%
CCOC(=O)C1=C(N)OC2=C(C(=O)CC(C)C2)C1c1cccnc1 (configuration not stated),16%,-19%,9%,15,5%
CC1=C(C(=O)Nc2ccc(C(=O)NCCCN3CCCCC3)cc2)SCCO1,-3%,3%,4%,22,7%
COC(=O)C1C(=O)c2c(C)noc2CC1(C)C (configuration not stated),2%,10%,12%,11,13%
CSc1cc(-c2ccccc2)n(C)c(=O)c1C#N,19%,?,-2%,-2,-20%
N#CCC(=O)N/N=C/c1cn(Cc2cccc3ccccc23)c2ccccc12,5.2µM*,3.7µM*,10µM*,0,?
O=c1[nH]c2cc3c(cc2cc1CN(Cc1cccnc1)C(=S)NCc1ccco1)OCCO3,15µM*,?,-10%,-7,-9%
CC(C)(C)NC(=O)NC(=O)COC(=O)Cc1c(Cl)cccc1Cl,-1%,-28%,0%,-54*,-16%
Cc1ccc(-c2noc(-c3nnn(-c4ccc(Br)cc4F)c3C)n2)cc1,?,-28%,.,.,.
NC(CCc1ccccc1)c1csc(Nc2nccc(C(F)(F)F)n2)n1 (configuration not stated),?,?,?,-18,16µM*
O=C(N/N=C/c1cc(Cl)ccc1O)c1ccccc1Br,6.5µM*,6.5µM*,9.2µM*,298,?
Cc1cccc(Sc2nc(-c3ccccc3)ncc2C(=O)O)c1,-6%,?,-8%,34,-1%
Cc1cc(C)nc(/N=C(\N)Nc2cccc(OCc3ccccc3)c2)n1,16µM*,12µM*,?,-68*,?
CCC(C)(C)C1CCC2(CC1)NC(=O)N(CC(=O)Nc1nc(-c3ccc(C)cc3)cs1)C2=O (configuration not stated),?,7.3µM*,4%,16,0%
COc1ccc(-c2cn3cccnc3n2)cc1F,4%,-18%,10%,-7,-10%
O=C(c1ccc(CS(=O)c2ccccc2Cl)o1)N1CCN(c2ccccc2F)CC1 (configuration not stated),1.3µM*,1.3µM*,.,.,.
C[C@H]1CN([C@@H](C)CO)C(=O)c2cccc(NC(=O)Nc3ccc(C(F)(F)F)cc3)c2O[C@@H]1CN(C)S(=O)(=O)c1ccccc1,?,21µM*,?,-4,?
COc1c(C)cc(C(=O)C2CCCN(Cc3ccc(Oc4ncccn4)cc3)C2)cc1C (configuration not stated),?,15µM*,0%,-11,-4%
O=C(N/N=C/c1ccsc1)c1ccc2ccccc2n1,22%,1%,18%,41,18%
C=CCN(CC=C)C(=S)NC(=O)c1ccc(-c2ccccc2)cc1,5.8µM*,6.5µM*,-22%,22,2%
N#Cc1nc(N(c2ccccc2)c2ccccc2)nc(-n2cccc2)n1,7.1µM*,3.5µM*,.,.,.
C[C@@H]1CC=C[C@H]2[C@H]1C(=O)N(Cc1ccccc1)[C@H]2c1ccc(F)c(-c2ccc(N(C)C)cc2)c1,8.2µM*,15µM*,-27%,-1,?
CCN1C(=O)[C@H]2[C@@H](c3ccc(-c4ccccc4)c(OC)c3)N[C@@](CC(C)C)(C(=O)OC)[C@H]2C1=O,18µM*,15µM*,-5%,0,-3%
COC(=O)c1cc(C(=O)N2CCN(c3cccc(C)c3C)CC2)cc([N+](=O)[O-])c1,5.8µM*,2.6µM*,2.3µM*,31,1.8µM*
COc1ccc(NC(=S)NC2CC3CCCC(C2)N3C2CC2)cc1 (configuration not stated),?,-29%,1%,-11,-2%
SMILES,DT40 TDP1 CPT,DT40 TDP1 no CPT,HT1080 IDH1KD tx,IL-1B inflam inh,HT1080-NT tox
Cc1cc2c(cc1C)NC(=O)CC(c1ccccc1)=N2,?,?,13%,0,10%
COc1ccccc1NC(=O)Nc1nc(CC(=O)Nc2ccc(F)cc2)cs1,?,16µM*,6%,-16,11%
COc1ccc(NCC(=O)N/N=C/c2cc([N+](=O)[O-])ccc2N2CCCC2)cc1,21µM*,?,-30%,?,-11%
NS(=O)(=O)c1ccc(CCNc2ncnc3sccc23)cc1,7.3µM*,5.8µM*,?,8,-10%
CCOC(=O)C1CC2=C(CCCC2=O)NC1=O (configuration not stated),-14%,-11%,-1%,0,0%
O=C(NNc1cccc(Cl)n1)Nc1ccccc1Cl,-14%,?,-2%,0,-3%
O=C(CCCNS(=O)(=O)c1cccs1)N1CCN(c2cccc(Cl)c2)CC1,?,?,-7%,-16,-11%
Cc1cccc(C(C(=O)NC2CCCCC2)N(Cc2cccnc2)C(=O)c2csnn2)c1 (configuration not stated),-3%,-22%,-2%,25,?
CCN1CCN(CCNC(=O)c2ccc(/C=C3\Sc4ccccc4N(Cc4ccccc4F)C3=O)cc2)CC1,?,?,21µM*,30,16µM*
O=C(NCc1ccc(C(=O)O)cc1)OCc1ccccc1,5%,-9%,5%,1,3%
CSCCC(NC(=O)CCNC(=O)c1ccccc1Cl)c1nc2ccccc2[nH]1 (configuration not stated),-11%,-11%,-1%,13,15%
O=C(O)c1ccc(N/N=C/c2ccc(-c3cccc(Cl)c3)o2)cc1,?,-11%,16µM*,-13,10µM*
CCOc1ccc(OCC)c(NS(=O)(=O)c2ccc3c(c2)CCN3C(=O)C2CCC2)c1,?,-27%,5%,0,9%
O=C1CN(C(=O)CCCc2c[nH]c3ccccc23)c2ccccc2N1,?,?,-1%,4,-16%

# Screening data (PubChem)
